Several values for one entry are separate records, joined by “and”; a condition that tells them apart may be missing. Equal values may be shown once. Results filed as inconclusive are left out. Some compounds were tested as several samples or in several runs, with calls that do not always agree. Activity calls are given as the source filed them. Rule for the calls, unless noted: active = hit-call score of the fitted dose curve at least 0.9, where 1 is the maximum; inconclusive = response in the unintended direction; inactive = score below 0.9.
Columns and labels:
[1] = read-out: Cellular tumor antigen p53 (Homo sapiens) (UniProt P04637); test: LTEA_HepaRG_TP53: Life Technologies and Expression Analysis (LTEA) Assay for Tumor Protein P53 (TP53) using HepaRG (AID 2283537; active = hit-call score of the fitted dose curve at least 0.9, where 1 is the maximum; inactive = score below 0.9); details: mRNA level, 48 h; actives raise or lower the signal
In short: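 Differentiated HepaRG cells in serum-free induction medium exposed 48 h in duplicate to 8 half-log concentrations, top 100 uM, 0.5% DMSO. TP53 mRNA by TaqMan qRT-PCR (Fluidigm), normalized to ACTB, GAPDH, POLR2A; fitted bidirectionally versus DMSO.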

[2] = read-out: UDP glucuronosyltransferase (UGT1A6), UGT1A6 (gene 54578); test: LTEA_HepaRG_UGT1A6: Life Technologies and Expression Analysis (LTEA) Assay for UDP glucuronosyltransferase (UGT1A6) using HepaRG (AID 2283539; active = hit-call score of the fitted dose curve at least 0.9, where 1 is the maximum; inactive = score below 0.9); details: mRNA level, 48 h; actives raise or lower the signal
In short: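 Measures mRNA change in HepaRG hepatic cells exposed 48 h to chemicals (eight-point, maximum 100 uM, 0.5% DMSO vehicle) in serum-free induction medium. Expression normalized to endogenous controls; DMSO served as negative control and baseline.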

[3] = read-out: X-box binding protein 1 (XBP1), XBP1 (gene 7494); test: LTEA_HepaRG_XBP1: Life Technologies and Expression Analysis (LTEA) Assay for X-box binding protein 1 (XBP1) using HepaRG (AID 2283540; active = hit-call score of the fitted dose curve at least 0.9, where 1 is the maximum; inactive = score below 0.9); details: mRNA level, 48 h; actives raise or lower the signal
In short: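 Eight concentrations (half-log, highest 100 uM, 0.5% DMSO) tested in duplicate on HepaRG cells over 48 h in serum-free induction medium; qRT-PCR of XBP1 normalised to ACTB, GAPDH, POLR2A.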

[4] = LTEA_HepaRG_LDH_cytotoxicity: Cytotoxicity Assessment in the Life Technologies and Expression Analysis (LTEA) Assay (AID 2283563);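 for AC50: LDH activity released into spent culture medium as a marker of cell death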
In short: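 Spent-medium LDH after 48 h chemical exposure of HepaRG cells in serum-free induction medium; eight concentrations, half-log dilutions from 100 uM, duplicate wells, fitted upward relative to 0.5% DMSO.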

[5] = ATG_XTT_Cytotoxicity: Cytotoxicity Assessment in the Attagene TRANS-FACTORIAL HepG2 Assay (AID 2283584);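 for AC50: XTT signal for cell number as viability in transfected HepG2 cells; cells exposed to compound for 24 h before reading; active means loss of viability signal versus DMSO baseline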
In short: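 24 h chemical exposure of reporter-transfected HepG2; XTT signal loss vs DMSO indicates cytotoxicity.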

[6] = TOX21_p53_BLA_p2_viability: Viability Assessment in the Tox21 HCT-116 p53 Agonism Beta-lactamase Assay, Phase 2 (AID 2283591);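 note: compound exposure lasted 16 h at 37 °C; actives lower the ATP signal meaning cytotoxicity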
In short: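 HCT-116 p53-bla cells (4000/well) rested 5 h at 37C, then received compounds in DMSO (217-fold dilution) for 16 h at 37C, 5% CO2. After the CCF4 read, CellTiter-Glo was added; ATP luminescence was read after 30 min at room temperature.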

[7] = molecular target: Cellular tumor antigen p53 (Homo sapiens) (UniProt P04637); test: TOX21_p53_BLA_p2_ratio: Tox21 HCT-116 p53 Agonism Beta-lactamase Assay, Ratio, Phase 2 (AID 2283592)
Chain of Cellular tumor antigen p53 (Homo sapiens) (P04637 whole entry, looked up): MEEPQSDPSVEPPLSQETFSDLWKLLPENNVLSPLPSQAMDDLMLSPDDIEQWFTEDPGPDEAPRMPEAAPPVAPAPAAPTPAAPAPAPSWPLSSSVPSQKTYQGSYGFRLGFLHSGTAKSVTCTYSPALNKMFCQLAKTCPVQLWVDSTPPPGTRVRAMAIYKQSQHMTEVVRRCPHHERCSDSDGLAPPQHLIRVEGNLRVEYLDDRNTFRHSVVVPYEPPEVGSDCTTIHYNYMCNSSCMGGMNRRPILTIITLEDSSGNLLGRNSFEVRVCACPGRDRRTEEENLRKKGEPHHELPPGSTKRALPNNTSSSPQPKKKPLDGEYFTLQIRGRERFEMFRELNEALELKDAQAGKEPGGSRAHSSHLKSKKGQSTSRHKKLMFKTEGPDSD
In short: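 Human colon HCT116 cells with an inducible p53 beta-lactamase reporter are exposed to test chemicals for 16 h at 37C. Reporter induction is read as the 460/530 nm emission ratio after CCF4-AM loading, normalized to DMSO.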

[8] = TOX21_p53_BLA_p3_viability: Viability Assessment in the Tox21 HCT-116 p53 Agonism Beta-lactamase Assay, Phase 3 (AID 2283593);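 note: cells exposed to compound for 16 h before reading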
In short: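 HCT-116 cells (4000/well) rested 5 h at 37C, then got DMSO compounds by pin tool (217-fold dilution) for 16 h at 37C, 5% CO2. After the bla read, CellTiter-Glo was added and luminescence read at 30 min, room temperature.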

[9] = molecular target: Cellular tumor antigen p53 (Homo sapiens) (UniProt P04637); test: TOX21_p53_BLA_p3_ratio: Tox21 HCT-116 p53 Agonism Beta-lactamase Assay, Ratio, Phase 3 (AID 2283596)
In short: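 HCT116 p53-bla cells (4000/well) given compound in DMSO (217-fold dilution) after 5 h, incubated 16 h at 37C. CCF4-AM substrate 2 h at room temperature; 460/530 nm emission ratio, gain fitted against DMSO.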

[10] = TOX21_p53_BLA_p4_viability: Viability Assessment in the Tox21 HCT-116 p53 Agonism Beta-lactamase Assay, Phase 4 (AID 2283597);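 note: hits lower the luminescence signal meaning cytotoxicity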
In short: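 Luminescent ATP readout (CellTiter-Glo, 30 min, room temperature) in the same wells as the p53 bla ratio. HCT116 cells were treated for 16 h at 37C with DMSO-dissolved compounds.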

[11] = molecular target: Cellular tumor antigen p53 (Homo sapiens) (UniProt P04637); test: TOX21_p53_BLA_p5_ratio: Tox21 HCT-116 p53 Agonism Beta-lactamase Assay, Ratio, Phase 5 (AID 2283599)
In short: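 HCT-116 cells carrying a p53-inducible beta-lactamase reporter were seeded at 4000 cells/well and dosed after 5 h with compound in DMSO (217-fold dilution). After 16 h at 37C, CCF4-AM substrate was added for 2 h, and the 460/530 nm emission ratio was scored as gain-of-signal versus DMSO.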

[12] = TOX21_p53_BLA_p5_viability: Viability Assessment in the Tox21 HCT-116 p53 Agonism Beta-lactamase Assay, Phase 5 (AID 2283600)
In short: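 Seeded cells (4000/well) settle 5 h before compound addition. Plates then incubate 16 h at 37C, receive FRET substrate for 2 h, and finally CellTiter-Glo, with luminescence measured after a 30 min room-temperature incubation.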

[13] = molecular target: Cellular tumor antigen p53 (Homo sapiens) (UniProt P04637); test: TOX21_p53_BLA_p4_ratio: Tox21 HCT-116 p53 Agonism Beta-lactamase Assay, Ratio, Phase 4 (AID 2283601)
In short: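 HCT116 cells carrying an inducible beta-lactamase reporter were plated at 4000 cells/well, rested 5 h, then exposed to compounds in DMSO (217-fold dilution) for 16 h at 37C. CCF4-AM substrate was loaded 2 h at room temperature; 460/530 nm emission ratio scored gain-of-signal versus DMSO.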

[14] = Tanguay_ZF_120hpf_MORT_legacy: (Legacy) Oregon State University Tanguay Lab 120 Hour Post-fertilization zebrafish Assay for Mortality (AID 2283633);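 for AC50: fitted as increase in binary mortality versus DMSO negative control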
In short: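 Single dechorionated Tropical 5D embryos were held with test chemical (0.64% DMSO final) from 6 to 120 hpf at 28C under foil. Deaths at 24 or 120 hpf were recorded as binary calls, analysed for increase over DMSO controls.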

[15] = Tanguay_ZF_120hpf_YSE_legacy: (Legacy) Oregon State University Tanguay Lab 120 Hour Post-fertilization zebrafish Assay for Yolk Sac Edema (AID 2283634);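 for AC50: actives raise the incidence of yolk sac edema above the DMSO baseline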
In short: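 Single dechorionated embryos were held in sealed plates at 28C with test chemical (0.64% DMSO final) from 6 hpf until 120 hpf. Edema of the yolk sac was then recorded as a binary endpoint; non-mortality endpoints were skipped for dead embryos.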

[16] = Tanguay_ZF_120hpf_AXIS_legacy: (Legacy) Oregon State University Tanguay Lab 120 Hour Post-fertilization zebrafish Assay for Body Axis Malformation (AID 2283635);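 for AC50: potency for an increased fraction of larvae scored with body axis malformation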
In short: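 Each dechorionated embryo was exposed alone from 6 hpf, with DMSO at 0.64% (vol/vol) and trimethyltin chloride 5 uM as positive control. Axis malformation was recorded at 120 hpf unless the embryo had died.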

[17] = Tanguay_ZF_120hpf_EYE_legacy: (Legacy) Oregon State University Tanguay Lab 120 Hour Post-fertilization zebrafish Assay for Eye Malformation (AID 2283636);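 note: binary presence or absence of eye malformation scored by brightfield in 120 hpf larvae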
In short: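 Dechorionated wild-type Tropical 5D zebrafish embryos were exposed statically from 6 hpf, one per well, to 120 hpf at 28C in sealed, foil-covered plates with 0.64% DMSO. Eye malformation was scored present/absent by brightfield microscopy against DMSO controls.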

[18] = Tanguay_ZF_120hpf_SNOU_legacy: (Legacy) Oregon State University Tanguay Lab 120 Hour Post-fertilization zebrafish Assay for Snout Malformation (AID 2283637)
In short: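 Tropical 5D wild-type zebrafish embryos, dechorionated with pronase at 4 hpf, were exposed singly from 6 hpf to 120 hpf statically at 28C in 0.64% DMSO. Snout malformation was scored present/absent by brightfield microscopy, fitted against DMSO.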

[19] = Tanguay_ZF_120hpf_JAW_legacy: (Legacy) Oregon State University Tanguay Lab 120 Hour Post-fertilization zebrafish Assay for Jaw Malformation (AID 2283638);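 for AC50: active means more embryos with jaw malformation than DMSO controls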
In short: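 Wild-type 5D embryos, chorion removed at 4 hpf, dosed singly from 6 hpf; 28C static, sealed, foil-covered, to 120 hpf. Endpoint: jaw defect yes/no (brightfield); mortality excludes scoring.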

[20] = read-out: UDP glucuronosyltransferase (UGT1A1), UGT1A1 (gene 54658); test: LTEA_HepaRG_UGT1A1: Life Technologies and Expression Analysis (LTEA) Assay for UDP glucuronosyltransferase (UGT1A1) using HepaRG (AID 2283538; active = hit-call score of the fitted dose curve at least 0.9, where 1 is the maximum; inactive = score below 0.9); details: mRNA level, 48 h; actives raise or lower the signal
In short: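 Readout is UGT1A1 transcript level by qRT-PCR, normalized to three housekeeping genes, after 48 h chemical treatment of HepaRG cells. Concentrations ran from 100 uM down in half-log steps with 0.5% DMSO, and gain or loss relative to DMSO was fitted.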

Measured: AC50

Cc1cccc([N+](=O)[O-])c1
not listed: [20]
inactive: all other assays above

CCC(C)(c1ccc(O)cc1)c1ccc(O)cc1
active: [7] 87.1 µM and 71 µM | [9] 86.3 µM and 76.2 µM | [10] 77.1 µM | [11] 75.7 µM | [13] 84.6 µM and 82.3 µM | [14] 36.9 µM | [15] 41 µM | [16] 46.9 µM | [17] 46.2 µM | [18] 46.2 µM | [19] 47.3 µM
inactive: [1] | [2] | [3] | [4] | [5] | [6] | [8] | [10] | [11] | [12]

ClC1=C(Cl)[C@]2(Cl)[C@@H]3[C@@H](Cl)[C@H]4O[C@H]4[C@@H]3C1(Cl)C2(Cl)Cl
active: [20] 2.1 µM | [6] 76.7 µM | [10] 65.1 µM | [13] 72.3 µM
inactive: all other assays above

Oc1ccc(C(c2ccc(O)cc2)(C(F)(F)F)C(F)(F)F)cc1
active: [1] 94.5 µM | [2] 74.5 µM | [3] 77.7 µM | [4] 77 µM | [5] 60.9 µM and 100 µM | [6] 65.1 µM | [7] 63 µM | [8] 82.1 µM | [9] 54.2 µM | [10] 63.7 µM and 71.3 µM | [11] 72.8 µM | [12] 72.3 µM | [13] 57.3 µM and 69.7 µM | [14] 33 µM | [15] 57.4 µM | [16] 58.3 µM | [17] 53.9 µM | [18] 53.8 µM | [19] 54.7 µM
inactive: [5] | [6] | [7] | [8] | [9] | [11] | [12]

Cc1ccccc1O
not listed: [8] | [12] | [16]
inactive: all other assays above

C[C@]12CCC(=O)C=C1CC[C@@H]1[C@@H]2CC[C@]2(C)C(=O)CC[C@@H]12
active: [20] 13.1 µM | [15] 36.2 µM | [16] 40.2 µM | [17] 45.5 µM | [18] 37.7 µM | [19] 38.3 µM
inactive: all other assays above

Oc1c(Cl)c(Cl)c(Cl)c(Cl)c1Cl
active: [1] 6.71 µM | [2] 6.77 µM | [3] 6.22 µM | [4] 6.81 µM | [7] 8.58 µM and 1.98 µM | [9] 5.71 µM and 1.86 µM | [11] 8.02 µM | [13] 11.1 µM and 2.43 µM | [14] 0.801 µM
inactive: [5] | [6] | [8] | [10] | [11] | [12] | [15] | [16] | [17] | [18] | [19]

CCOP(=S)(OCC)SCSC(C)(C)C
not listed: [8] | [9] | [10] | [11] | [12] | [16] | [19]
inactive: all other assays above

CCCCCCOC(=O)c1ccccc1C(=O)OCCCCCC
active: [20] 62 µM
not listed: [6] | [7] | [9] | [10] | [16]
inactive: all other assays above

Cc1ccc(O)c(C)c1
not listed: [5]
inactive: all other assays above

COc1ccc(O)c(C(C)(C)C)c1
inactive: [1] | [20] | [2] | [3] | [4] | [5] | [7] | [8] | [9] | [10] | [11] | [13] | [14] | [15] | [16] | [17] | [18] | [19]
active: [13] 86.1 µM

CCCCCCCCOC(=O)c1ccccc1C(=O)OCCCCCCCC
not listed: [10]
inactive: all other assays above

C1CC2OC2CC1C1CO1 (centres undefined)
not listed: [8] | [11] | [15] | [16]
inactive: all other assays above
